# Results taken from PubChem BioAssay AID489037 (National Center for Advancing Translational Sciences (NCATS), 2010).
# “And” between values parts separate entries of the source, which are not always exact repeats. Equal values may be shown once. Records with an inconclusive call do not appear. The source made the active and inactive calls. Calls come from the whole dose curve; as a rule, active = well fitted inhibition curve with a large enough effect; inconclusive = small, poorly fitted or top-dose-only effect, or effect the other way; inactive = no such curve, though single readings can be large or run the other way.
# Target: Nuclear receptor ROR-gamma (Mus musculus) (UniProt P51450)
# Assay: Secondary confirmation assay for inhibitors of ROR gamma transcriptional activity
# Details: Drosophila S2 Gal4-RORgamma UAS-luciferase reporter, 20 h; series mostly up to 92.2 µM
# How it was run: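 Drosophila Schneider cells stably expressing Gal4-DBD/ROR gamma fusion (metallothionein promoter) with UAS-Photinus luciferase reporter. Compound preincubated 1 hr, then copper sulfate 700 uM final added; 20 hr at ambient temperature, luminescence read.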
# Chain of Nuclear receptor ROR-gamma (Mus musculus) (P51450 whole entry, looked up): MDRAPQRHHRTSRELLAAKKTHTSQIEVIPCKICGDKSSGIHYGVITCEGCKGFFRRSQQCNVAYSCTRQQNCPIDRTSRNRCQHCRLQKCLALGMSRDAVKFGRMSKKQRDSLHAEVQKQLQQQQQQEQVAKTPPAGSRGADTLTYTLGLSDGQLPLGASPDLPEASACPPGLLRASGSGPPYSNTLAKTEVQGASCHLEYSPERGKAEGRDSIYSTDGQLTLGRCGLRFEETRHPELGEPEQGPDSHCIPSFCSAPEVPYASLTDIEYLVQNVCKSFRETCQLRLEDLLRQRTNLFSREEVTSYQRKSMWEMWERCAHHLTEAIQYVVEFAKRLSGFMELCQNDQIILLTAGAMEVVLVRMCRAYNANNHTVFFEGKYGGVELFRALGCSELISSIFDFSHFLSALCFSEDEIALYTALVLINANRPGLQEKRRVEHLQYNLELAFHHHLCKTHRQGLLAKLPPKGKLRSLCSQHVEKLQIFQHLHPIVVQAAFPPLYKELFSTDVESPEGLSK
SMILES,Potency,"activity change, negative = inhibition"
COc1ccccc1CNC(=O)[C@@H](NC(=O)C1CCN(C(=O)[C@@H]2CCCN2C(=O)OC(C)(C)C)CC1)C(C)C,12.9 µM (active),
COc1ccccc1C(CC(=O)Nc1ccc(F)cc1)c1ccccc1 (centres undefined),inactive,
COc1cc(O)c(C(CC(=O)N2CCCC(C)C2)c2ccc(-c3ccccc3)cc2)c(OC)c1 (centres undefined),inactive,
COc1cc(O)c(C(CC(=O)N2CC(C)CC(C)C2)c2ccc3c(c2)OCCO3)c(OC)c1 (centres undefined),0.645 µM (active),
CC(C)(C)c1ccc(-c2noc(CCC(=O)Nc3cccnc3)n2)cc1,0.257 µM (active),
CCOc1cccc(-c2cc(-c3n[nH]c(=S)n3CC)c3ccccc3n2)c1,2.29 µM (active) and 1.82 µM (active),
COc1cc(O)c(C(CC(=O)N(Cc2ccccc2)Cc2ccccc2)c2ccc3c(c2)OCO3)c(OC)c1 (centres undefined),inactive,
COc1cc(OC)c(C(CC(=O)N2CC(C)CC(C)C2)c2ccc3c(c2)OCO3)c(OCC(N)=O)c1 (centres undefined),11.5 µM (active),
COc1cc(O)c(C(CC(=O)N2CCc3ccccc3C2)c2ccc3c(c2)OCO3)c(OC)c1 (centres undefined),inactive,
COc1cc(O)c(C(CC(=O)N2CCCC(C)(C)C2)c2ccc3c(c2)OCO3)c(OC)c1 (centres undefined),5.12 µM (active),
Cc1nn(-c2cc(C)c3ccccc3n2)c2c1C1C(C2)C1(C)C (centres undefined),3.63 µM (active),
COc1ccc(-c2c[n+]3c(n2-c2ccc(C)cc2)CCCCC3)cc1,11.5 µM (active),
O=C(/C=C/c1ccc(S(=O)(=O)N2CCOCC2)cc1)NC(=S)Nc1ccc(N2CCOCC2)cc1,2.04 µM (active),
COc1cc(O)c(C(CC(=O)N2CC(C)OC(C)C2)c2ccc3c(c2)OCO3)c(OC)c1 (centres undefined),1.29 µM (active),
COC(=O)Cn1c(CN2CCc3ccccc3C2)nc2c1c(=O)n(C)c(=O)n2C,6.45 µM (active),
Cc1cc(C)n(-c2nc(SCC(=O)O)c3c4c(sc3n2)CCCC4)n1,9.11 µM (active),
COc1cc(OC)c(C(CC(=O)N2CCCC(C)C2)c2ccc3c(c2)OCO3)c(OCc2ccccc2)c1 (centres undefined),6.45 µM (active),

SMILES,Potency,"activity change, negative = inhibition"
COc1cc(O)c(C(CC(=O)N2CCCC(C)C2)c2ccc3c(c2)OCO3)c(OC)c1 (centres undefined),3.63 µM (active) and 3.23 µM (active),
COc1cc(O)c(C(CC(=O)N2CCC(C)CC2)c2ccc(OC)c(OC)c2)c(OC)c1 (centres undefined),inactive,
CC1=C(\C=C/C(C)=C/C=C\C(C)=C\C(=O)O)C(C)(C)CCC1,,-12.4% [at 20 µM] (inactive)
COc1ccc(C(CC(=O)Nc2ccc(F)cc2)c2ccccc2)cc1 (centres undefined),inactive,
Cc1ccc(Sc2cncc3sc(C(N)=O)cc23)cc1,0.204 µM (active),
COc1cc(O)c(C(CC(=O)N2CCCC(C)C2)c2ccc(OC)c(OC)c2)c(OC)c1 (centres undefined),9.11 µM (active),
Cc1cccc(-c2nc3cc(NC(=O)C4CCCO4)ccc3o2)c1 (centres undefined),0.724 µM (active),
COc1cc(OC)c(C(CC(=O)N2CC(C)CC(C)C2)c2ccc3c(c2)OCO3)c(OCC#N)c1 (centres undefined),7.24 µM (active),
Cc1ccc(O)c(C(CC(=O)NC2CCCCC2)c2ccccc2)c1 (centres undefined),inactive,
CCN(CC)c1ccc(/C=N/n2c(-c3ccccc3Br)n[nH]c2=S)cc1,1.62 µM (active),
COc1cc(O)c(C(CC(=O)N2CCCC(C)C2)c2ccccc2C)c(OC)c1 (centres undefined),7.24 µM (active),
CN1CCN(C(=O)CCN2C(=O)/C(=C/c3ccccc3Cl)SC2=S)CC1,28.8 µM (active),
CC(C)(C)c1ccc([S+](=O)([O-])Nc2ccccc2C(O)(C(F)(F)F)C(F)(F)F)cc1,16.2 µM (active),
Cc1ccc(OCCCC(=O)Nc2nc3ccccc3[nH]2)cc1,7.24 µM (active),
COc1cc(O)c(C(CC(=O)N2CCCC(C(=O)c3ccccc3)C2)c2ccc3c(c2)OCO3)c(OC)c1 (centres undefined),inactive,
CCNC(=O)CCc1nc(-c2ccc(C(C)(C)C)cc2)no1,0.512 µM (active),
COc1cc(O)c(C(CC(=O)NC2CCCc3ccccc32)c2ccc3c(c2)OCO3)c(OC)c1 (centres undefined),inactive,
